Sampled rows, rich in hits. Any-hit rate of the full collection: about 5.8%.
TRPV1 ag – activates the human vanilloid receptor TRPV1 | Q8NER1 | TRPV1-expressing cells, Fluo-8 calcium influx, agonist mode | activation, % at 8.33 µM | 320,000 compounds, 0.19% hits | AID 540275; in the data active = activation above about 80%; inconclusive = between about 30% and that limit
Target sequence (Q8NER1 whole entry, looked up): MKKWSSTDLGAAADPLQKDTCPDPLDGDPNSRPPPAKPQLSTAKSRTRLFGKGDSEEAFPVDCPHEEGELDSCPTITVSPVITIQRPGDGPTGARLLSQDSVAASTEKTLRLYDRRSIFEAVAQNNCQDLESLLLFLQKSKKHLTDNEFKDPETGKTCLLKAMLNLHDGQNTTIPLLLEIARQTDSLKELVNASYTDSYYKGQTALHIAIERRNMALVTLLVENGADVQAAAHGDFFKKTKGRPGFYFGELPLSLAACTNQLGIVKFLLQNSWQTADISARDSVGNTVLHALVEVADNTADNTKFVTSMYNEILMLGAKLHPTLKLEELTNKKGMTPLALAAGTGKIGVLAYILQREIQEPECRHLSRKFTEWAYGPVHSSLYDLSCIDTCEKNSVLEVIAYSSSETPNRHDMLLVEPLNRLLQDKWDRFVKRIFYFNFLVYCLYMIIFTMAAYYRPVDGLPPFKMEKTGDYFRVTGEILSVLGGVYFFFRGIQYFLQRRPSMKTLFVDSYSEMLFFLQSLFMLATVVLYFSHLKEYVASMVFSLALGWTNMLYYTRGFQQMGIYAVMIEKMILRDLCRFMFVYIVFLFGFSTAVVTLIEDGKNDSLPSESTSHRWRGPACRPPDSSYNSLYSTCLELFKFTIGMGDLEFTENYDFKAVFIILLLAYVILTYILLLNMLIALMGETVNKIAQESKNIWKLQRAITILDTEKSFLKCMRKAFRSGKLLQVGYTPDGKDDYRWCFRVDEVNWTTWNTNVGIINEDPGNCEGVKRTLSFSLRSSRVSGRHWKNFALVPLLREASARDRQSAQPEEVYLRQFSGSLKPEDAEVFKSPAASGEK
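TRPV1-expressing cells were cultured overnight at 35.5C and loaded with Fluo-8 calcium dye for 40 to 90 min at room temperature. After a 10 s baseline, compound was added and calcium influx was read kinetically for 3 min (ex 480/em 520 nm).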
Gal4-VP16 FLuc – inhibits Gal4-VP16 luciferase reporter, ROR gamma counter-screen; AID 2546; Potency, µM (highest dose often 53.6 µM), most hits filed as inhibitors; 310,000 compounds, 3.5% hits; Drosophila S2 Gal4-VP16 UAS-luciferase, luminescence, 20 h;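 note: Gal4-VP16 expression switched on by copper sulfate through the metallothionein promoter; nearly all actives have a fitted effect of over 50% in size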
RORg inh – ROR gamma (mouse) transcription inhibition | P51450 | Drosophila S2 Gal4-RORgamma UAS-luciferase reporter, 20 h | Potency, µM (doses to about 53.6 µM), most hits filed as inhibitors | 310,000 compounds, 5.4% hits; note: nearly all actives have a fitted effect of over 60% in size
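A Gal4/UAS one-hybrid system in insect cells: metallothionein-promoter Gal4–ROR gamma fusion plus Photinus luciferase reporter. Copper sulfate 700 uM final, 20 hr ambient incubation, luminescent detection after 10 min with reagent.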
uPA generation – cell surface uPA generation inhibition | Potency, µM (titrated, usually from 38.3 µM), usual class: inhibitors | 330,000 compounds, 0.31% hits | cell surface uPA generation assay, qHTS | AID 540303; active = well fitted inhibition curve with a large enough effect; inconclusive = small, poorly fitted or top-dose-only effect; inactive = no such curve, though single readings can be large or run the other way; tested in mouse RAW 264.7 cells; note: nearly all actives have a fitted effect of over 55% in size
TRPV1 potentiator – enhances activation of the human vanilloid receptor TRPV1; Q8NER1; TRPV1-expressing cells, Fluo-8 calcium influx, capsaicin EC20 potentiation; potentiation, % at 8.33 µM; 320,000 compounds, 0.02% hits; AID 540277; in the data active = potentiation above about 80%; inconclusive = between about 30% and that limit
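TRPV1-expressing cells were cultured overnight at 35.5C and loaded with Fluo-8 calcium dye for 40 to 90 min at room temperature. After a 10 s baseline, compound was added and calcium influx was read kinetically for 3 min (ex 480/em 520 nm).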
Large screens that a line does not name were inactive. Unless noted, calls come from the whole dose curve; as a rule, active = well fitted curve in the direction sought with a large enough effect; inconclusive = small, poorly fitted or top-dose-only effect, or another doubt; inactive = no such curve, though single readings can be large; an effect the other way counts as inactive or inconclusive.

CNC(=O)c1[nH]cnc1C(=O)Nc1ccc(OC)cc1	RORg inh 5.6µM
Cn1cccc1CC(=O)NNC(=O)Nc1ccccc1F	none (no result: Gal4-VP16 FLuc, RORg inh)
COc1ccc(NC(=S)Nc2cccc([N+](=O)[O-])c2)cc1	RORg inh 12.6µM
O=C(Cc1ccc(F)cc1)Nc1nc(-c2ccc(F)cc2)cs1	TRPV1 ag 104
O=C(CCN1C(=O)/C(=C\c2ccccc2)SC1=S)N1CCCCC1	none
Cc1ccccc1-n1c(-c2csc(C)c2C)n[nH]c1=S	Gal4-VP16 FLuc 6.3µM, RORg inh 2.8µM
CCc1c(C)sc(NC(=O)c2noc(C)c2[N+](=O)[O-])c1C#N	Gal4-VP16 FLuc inconclusive, RORg inh 18µM
CC(C)(C)[C@H](N)C(=O)N[C@H]1CCC2C3CC=C4C[C@@H](O)CC[C@]4(C)C3CC[C@@]21C (stereo partly specified)	none (no result: TRPV1 ag, Gal4-VP16 FLuc, RORg inh, TRPV1 potentiator)
N#CCc1ccc(NC(=O)c2ccc(S(=O)(=O)N3CCOCC3)cc2)cc1	TRPV1 ag inconclusive
CCCCCCCCCCOC(=O)Cn1c(COc2ccccc2C)[n+](C)c2ccccc21	Gal4-VP16 FLuc 16µM, RORg inh inconclusive
Cc1ccc(C(=O)Nc2ncc(Cc3ccccc3)s2)o1	TRPV1 ag inconclusive, Gal4-VP16 FLuc inconclusive, RORg inh 11µM
COc1ccc(CNC(=O)CC2(CC(=O)O)CCCCC2)cc1	none
CC1=CC(C)(C)NC(=S)N1C(C)c1ccccc1 (stereo unspecified)	Gal4-VP16 FLuc 4µM, RORg inh 2.2µM
COc1ccccc1N1CN(Cc2ccccc2)CNC1=S	Gal4-VP16 FLuc inconclusive, RORg inh 2µM
CCOC(=O)c1ccc(NC(=O)c2nc[nH]c2C(=O)N[C@H](C)c2ccccc2)cc1	Gal4-VP16 FLuc 7.1µM, RORg inh 2.8µM, uPA generation inconclusive
O=c1c2ccccc2sn1-c1nccs1	Gal4-VP16 FLuc inconclusive, RORg inh 8.91µM
Cc1cc(N2CCOCC2)nc2ccc(NC(=S)NC(C)C)cc12	Gal4-VP16 FLuc inconclusive, RORg inh 10µM
CC(C)(C)OC(=O)NCCCCCc1cn([C@@H](CO)C(=O)NCCCCCCCCCCC(=O)N2CCN(C(=O)OC(C)(C)C)CC2)nn1	uPA generation 11µM (no result: Gal4-VP16 FLuc, RORg inh)
Oc1ccc(Br)cc1-c1cc(-c2ccccc2Cl)[nH]n1	RORg inh 2.8µM
C[N+]1(CC2COC(c3ccccc3)(C3CCCCC3)O2)CCCCC1 (stereo unspecified)	none (no result: TRPV1 ag, uPA generation, TRPV1 potentiator)
NS(=O)(=O)c1ccc(CCNc2ncnc3sccc23)cc1	Gal4-VP16 FLuc 4µM, RORg inh inconclusive
C/C=C/c1ccc(OCCCCNCc2ccco2)c(OC)c1	none
COc1ccccc1-c1cn[nH]c(=S)n1	TRPV1 ag inconclusive, Gal4-VP16 FLuc inconclusive, RORg inh 8.9µM
CCc1ccc2[nH]c3nc(SCC(=O)NNC(=O)c4ccc(C(C)(C)C)cc4)nnc3c2c1	RORg inh 13µM (no result: uPA generation)
CS/C(N)=N/N=C/c1cc(C)ccc1O	Gal4-VP16 FLuc 5.01µM, RORg inh 0.316µM
Cc1nn(C2CCCO2)c(=O)nc1N (stereo unspecified)	none (no result: uPA generation)
Cc1cc(C)c2ccc(NN)nc2c1O	Gal4-VP16 FLuc 10µM, RORg inh 6.3µM
Cc1cc(OCC(=O)NC(C)C)ccc1Cl	none
Cn1c(/C(C#N)=C(\O)c2ccc(S(=O)(=O)N3CCCCC3)cc2)nc2ccccc21	Gal4-VP16 FLuc 10µM, RORg inh 4.5µM
S=C(NCc1ccccc1)N1CCN(c2cccc(Cl)c2)CC1	TRPV1 ag inconclusive, RORg inh inconclusive
COc1ccc(-c2cc3c(nn2)-c2ccccc2C3=O)cc1	Gal4-VP16 FLuc inconclusive, RORg inh 2.5µM
CN(C)/C=N/c1c(C#N)cnn1-c1ccc(F)c(Cl)c1	none (no result: TRPV1 ag, uPA generation, TRPV1 potentiator)
COc1cccc(NC(=O)CCNS(=O)(=O)c2ccc3c(c2)CC(C)N3C(=O)C2CC2)c1 (stereo unspecified)	none
Cc1ccc(S(=O)(=O)N2CCN(c3ccc(C(F)(F)F)cc3[N+](=O)[O-])CC2)cc1	RORg inh inconclusive
CCOc1ccc(-c2ccc(/C=C3/C(=N)N4C(C)=CSC4=NC3=O)o2)c([N+](=O)[O-])c1	Gal4-VP16 FLuc inconclusive
CC(C)C[C@@H](CC(=O)N[C@@H](CCC(=O)O)CC(=O)O)NC(=O)[C@@H]1CNCC[C@H]1NC(=O)C[C@@H](NC(=O)C[C@H](Cc1c[nH]c2ccccc12)NC(=O)[C@@H]1CNCC[C@H]1N)C(C)C	none (no result: TRPV1 ag, uPA generation, TRPV1 potentiator)
CS(=O)(=O)c1ccc(-c2cc(Br)sc2-c2ccc(F)cc2)cc1	none (no result: TRPV1 ag, uPA generation, TRPV1 potentiator)
COc1cc(/C=C2/C(=O)c3cccc([N+](=O)[O-])c3C2=O)c(Br)cc1O	Gal4-VP16 FLuc 35µM, RORg inh inconclusive
O=C1c2cccc3c([N+](=O)[O-])ccc(c23)C(=O)N1c1nccs1	Gal4-VP16 FLuc 5µM, RORg inh 5.6µM (no result: uPA generation)
O=C(CSc1nnc(-c2cccnc2)o1)c1cc2ccccc2oc1=O	Gal4-VP16 FLuc 4µM, RORg inh inconclusive (no result: TRPV1 ag, TRPV1 potentiator)
CC1CCCN(c2ccc3nc4ccccc4c(=O)n3n2)C1 (stereo unspecified)	Gal4-VP16 FLuc 4.5µM, RORg inh 8.9µM, uPA generation inconclusive, TRPV1 potentiator inconclusive
Cc1ccc(NC(=S)N2CCCN(Cc3ccc(F)cc3)C2)c(C)c1	Gal4-VP16 FLuc inconclusive, RORg inh 12.6µM
CNc1sc(C(=O)c2ccccc2F)c(N)c1-c1nc2ccccc2s1	Gal4-VP16 FLuc 13µM, RORg inh 7.9µM
COc1cccc(OC)c1C(=O)NC(=S)NNC(=O)[C@H]1C[C@@H]1c1ccccc1	RORg inh 3.98µM
COc1ccc(Br)cc1/C=N/NC(=O)c1cc(Br)ccc1O	none (no result: uPA generation)
CC1(C)CC(n2c(=S)[nH]c3ccccc3c2=O)CCO1 (stereo unspecified)	Gal4-VP16 FLuc 8.9µM, RORg inh 8.9µM
C#CCN1C(=O)C(O)(CC(=O)/C=C/c2ccco2)c2ccccc21 (stereo unspecified)	Gal4-VP16 FLuc inconclusive
CC(=O)Nc1ccc(N(C(=O)c2ccco2)C(C(=O)NC2CCCC2)c2ccc(N(C)C)cc2)cc1 (stereo unspecified)	RORg inh 10µM
COC(=O)[C@H](CC(C)C)NC(=O)c1ccc(NC[C@@H](N)CS)cc1-c1cccc2ccccc12	none (no result: TRPV1 ag, uPA generation, TRPV1 potentiator)
Cc1ccc(N2CN(CCc3ccccc3)CNC2=S)cc1	Gal4-VP16 FLuc 13µM, RORg inh 5µM
Brc1ccc(-c2ccc(/C=N/Nc3nncc(-c4ccccc4)n3)o2)cc1	Gal4-VP16 FLuc 1.3µM, RORg inh 0.89µM
CC(C)Oc1cc(NC(=O)CS(=O)(=O)CC(=O)N(C)C)c(Cl)cc1Cl	none
COc1ncc2nc(-c3ccc(Cl)cc3)c(=O)n(Cc3cccs3)c2n1	none (no result: TRPV1 ag, uPA generation, TRPV1 potentiator)
C/C(=N\NC(=S)Nc1ccccc1)C1Cc2ccccc2C(=O)O1 (stereo unspecified)	TRPV1 potentiator inconclusive
CCOC(=O)c1oc2ccc(/C=N/O)c(Cl)c2c1C	Gal4-VP16 FLuc 3.2µM, RORg inh 0.56µM
O=C(Nc1cc(S(=O)(=O)Nc2ccc(Cl)cc2)ccc1O)c1ccc(S(=O)(=O)N2CCCCCC2)cc1	Gal4-VP16 FLuc inconclusive, RORg inh inconclusive
COc1ccc(-c2ccc(F)cc2)cc1C1C2C=CCC(C)C2C(=O)N1Cc1ccccc1 (stereo unspecified)	none (no result: TRPV1 ag, uPA generation, TRPV1 potentiator)
CC12CCC(C)(c3nc4ccccc4nc31)C2(C)C	none
CN(C)C(=O)c1ccc(-c2nc(NCc3cccnc3)c3ccccc3n2)cc1	none (no result: TRPV1 ag, uPA generation, TRPV1 potentiator)
